Results on eight compounds are retold here after PubChem BioAssay (NCATS).

A number with no mark means an inactive call. Records with an inconclusive call do not appear. Activity calls are given as the source filed them. Unless noted, the call rests on the fitted dose curve; in most records, active means well fitted curve in either direction with a large enough effect (not every such curve was filed as active); inconclusive means small, poorly fitted or top-dose-only effect, or another doubt; inactive means flat fitted curve, though single readings scatter.

In assay [1] the target is Lysosomal acid glucosylceramidase (Homo sapiens) (UniProt P04062). Briefly: Glucocerebrosidase-p2 (AID 348; in the data active means potency below about 10 µM; further: potency means the concentration at half of the fitted maximal effect). The note with it: purified GBA, blue fluorogenic substrate, 40 min. A digest of the protocol: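 Compounds titrated from 0.6 nM upwards against 0.2 nM enzyme in pH 5.9 citric acid/KH2PO4, taurocholate, tween-20; blue fluorogenic substrate 80 uM, 40 min room temperature, stopped and read Ex 365/Em 440 for AC50.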
Chain of Lysosomal acid glucosylceramidase (Homo sapiens) (P04062 whole entry, looked up): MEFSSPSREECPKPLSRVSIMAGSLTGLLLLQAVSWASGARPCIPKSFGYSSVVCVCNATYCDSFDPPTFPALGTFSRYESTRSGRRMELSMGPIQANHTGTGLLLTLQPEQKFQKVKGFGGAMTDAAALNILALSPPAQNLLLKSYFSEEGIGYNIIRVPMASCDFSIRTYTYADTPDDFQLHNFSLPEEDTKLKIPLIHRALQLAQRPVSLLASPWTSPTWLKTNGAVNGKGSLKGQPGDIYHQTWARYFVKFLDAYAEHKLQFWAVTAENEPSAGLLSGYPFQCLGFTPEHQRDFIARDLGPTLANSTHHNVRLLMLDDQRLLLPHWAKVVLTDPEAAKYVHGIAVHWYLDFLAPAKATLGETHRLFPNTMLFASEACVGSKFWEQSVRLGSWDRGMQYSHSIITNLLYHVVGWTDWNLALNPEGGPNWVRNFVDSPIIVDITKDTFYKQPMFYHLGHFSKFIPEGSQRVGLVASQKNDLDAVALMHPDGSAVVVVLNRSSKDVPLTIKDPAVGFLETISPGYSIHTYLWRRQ

The nature of assay [2]: AP1 Signaling Pathway (AID 357).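 Further: ME-180 reporter cells stimulated with EGF at its EC50 level; on the % scale 0 is the no-effect control and ±100 the full control effect.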 The conditions noted are these: ME-180 AP-1-bla reporter, EGF-induced, beta-lactamase ratio, 5 h; at 7.69 µM (top of the series) unless noted. A digest of the protocol:
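Titration-series screen for positive or negative modulators of EC50 EGF-induced signaling in ME-180 cells carrying an AP-1-driven beta-lactamase reporter. After 5 hours at 37 degrees Celsius, CCF4 460nm/530nm emission ratio gave %Activity; AC50 values derived.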

The target in assay [3] is Cytochrome P450 1A2 (Homo sapiens) (UniProt P05177). Briefly: p450-cyp1a2 (AID 410; calls by dose curve; further: potency means the concentration at half of the fitted maximal effect;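 on activity change, negative = inhibition: -100% = full effect of reference inhibitor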). The conditions noted are these: recombinant CYP1A2, luciferin-ME demethylation, luminescence; series mostly up to 57 µM. The gist of the method:
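Luminescent readout of luciferin formed from Luciferin-ME by human CYP1A2; data normalized against complete inhibition by 57 uM furafylline. Enzyme 20nM, substrate 100uM at Km, 100mM KPO4 buffer, 60 min reaction at room temperature.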

Assay [4] can be described thus: NFAT Signaling Pathway (AID 444).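 Further: carbachol stimulus at about its EC50 of 1 µM final; on the % scale 0 is the no-effect control and ±100 the full control effect.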 The conditions noted are these: Jurkat NFAT-bla M1, carbachol, beta-lactamase ratio, 5 h; at 7.69 µM (top of the series) unless noted. The gist of the method: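 Read-out: CCF4 FRET ratio (460 nm/530 nm) after 1 h RT dye loading, used for %activity and AC50 from titration series. Cells: Jurkat NFAT-β-lactamase/M1 line, treated with compound plus 1 uM carbachol for 5 h, 37 °C.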

The nature of assay [5]: Stat Signaling Pathway (AID 446).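 Further: ME-180 cervical cancer cells given 40 pM IL-6 alongside compound; SIE-controlled beta-lactamase reporter measured as 460/530 nm FRET emission ratio; on the % scale 0 is the no-effect control and ±100 the full control effect.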 The note with it: ME-180 (cervical carcinoma) SIE beta-lactamase reporter, IL-6 stimulated, 5 h; at 7.69 µM (top of the series) unless noted. A digest of the protocol: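 IL-6/STAT signaling read in ME-180 cells via an SIE beta-lactamase reporter. Stimulus was 40 pM IL-6 (its AC50) for 5 hrs, so both activation and inhibition register.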
Assay [6] concerns the target Glucocorticoid receptor (Homo sapiens) (UniProt P04150). Briefly: GR-EFC Redistribution (AID 451; calls by dose curve; further: potency means the concentration at half of the fitted maximal effect). The conditions noted are these: CHO-K1 GR-EFC translocation, beta-gal luminescence, 2 h. The gist of the method:
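Translocation of GR-ED fusion to nuclear EA restores b-gal, read by luminescence after 1 h room-temperature detection. Engineered CHO-K1 biosensor cells, 1,000/well, exposed 2 h at 37 C to titrations up to 46 uM final.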

Assay [7] has as its target Mitogen-activated protein kinase 10 (Mus musculus) (UniProt Q61831). The assay is described as follows: JNK3 AlphaScreen Assay (AID 530).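 Further: kinase came from lysate of stimulated human HepG2 cells; signal reports phosphorylation of biotinylated GST-cJun 1-79 at Ser73 with 10 µM ATP; on the % scale 0 is the no-effect control and ±100 the full control effect.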 The conditions noted are these: JNK3 lysate, c-Jun phosphorylation; series mostly up to 57.1 µM. A digest of the protocol: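 Compound titrations were preincubated 15 minutes at room temperature with substrate, antibody and pre-activated JNK3-containing HepG2 lysate. Reactions were started with 10 uM ATP and stopped with EDTA-containing bead buffer for AlphaScreen detection.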
For orientation: Bead proximity is the source of the signal in Alpha formats.

The target of assay [8] is 3',5'-cyclic-AMP phosphodiesterase 4B (Homo sapiens) (UniProt Q07343). Briefly: qHTS Assay for Inhibitors of PDE-IV (AID 607; active means well fitted activation curve with a large enough effect in the main read-out, with a control signal flat, not every such curve was filed as active; further: % of control where 0% means no effect). The conditions noted are these: HEK293 ACTOne CNG channel cells, membrane potential fluorescence; series mostly up to 22.9 µM. A digest of the protocol:
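Live HEK293 cells with a modified cyclic nucleotide-gated (CNG) channel report intracellular cAMP via membrane-potential dye fluorescence (ex 535/em 590 nm). Endogenous PDE-IV was targeted. Compounds were tested at up to 22.9 uM final; RO 20-1724 100 uM served as control.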
(In general: Quantitative high-throughput screening tests each substance at several concentrations.)

Assay [9] concerns the target Cytochrome P450 3A4 (Homo sapiens) (UniProt P08684). Briefly: qHTS Assay for Activators of Cytochrome P450 3A4 (AID 885; active means well fitted curve in the direction sought with a large enough effect; an effect the other way counts as inactive or inconclusive; further: nearly all actives have a fitted effect of over 65% in size). The conditions noted are these: recombinant CYP3A4, Luciferin-PPXE luminescence, 60 min; series mostly up to 57.1 µM. The gist of the method: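 Quantitative HTS format: compounds preincubated with 20nM human CYP3A4 and Luciferin-PPXE substrate at KM, reaction started by NADPH regeneration, stopped after 60 min, luciferase luminescence read 20 min later.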

Assay [10] can be described thus: Primary qHTS for small molecule stabilizers of the endoplasmic reticulum resident proteome: Secreted ER Calcium Modulated Protein (SERCaMP) assay (AID 1508630; active means well fitted curve in the direction sought with a large enough effect; an effect the other way counts as inactive or inconclusive; further: on the % scale 0 is the no-effect control and ±100 the full control effect). The note with it: SH-SY5Y GLuc-SERCaMP (Gaussia luciferase released on ER calcium loss) secretion, thapsigargin, luminescence; series mostly up to 38.4 µM. The gist of the method: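 GLuc-SERCaMP-expressing SH-SY5Y cells, pretreated 16 h with compound, are challenged with thapsigargin to empty ER calcium stores; after 4 h, coelenterazine is added directly to the medium and luminescence is imaged.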

Assay [11] has as its target Cytochrome P450 2C19 (Homo sapiens) (UniProt P33261). The assay is described as follows: qHTS Assay for Inhibitors and Substrates of Cytochrome P450 2C19 (AID 899; active means well fitted curve in the direction sought with a large enough effect; an effect the other way counts as inactive or inconclusive; further: potency means the concentration at half of the fitted maximal effect; nearly all actives have a fitted effect of over 60% in size). The conditions noted are these: recombinant CYP2C19, luciferin-H EGE luminescence; series mostly up to 57.1 µM. The gist of the method: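 Luminescence readout of luciferin formed from 10uM Luciferin-H EGE (KM level) by 5 nM CYP2C19 in 50mM KPO4. 60 min NADPH-driven reaction at 37C after 10 min compound preincubation; data scaled to 57uM ketoconazole inhibition.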

Chain of 3',5'-cyclic-AMP phosphodiesterase 4B (Homo sapiens) (Q07343 whole entry, looked up): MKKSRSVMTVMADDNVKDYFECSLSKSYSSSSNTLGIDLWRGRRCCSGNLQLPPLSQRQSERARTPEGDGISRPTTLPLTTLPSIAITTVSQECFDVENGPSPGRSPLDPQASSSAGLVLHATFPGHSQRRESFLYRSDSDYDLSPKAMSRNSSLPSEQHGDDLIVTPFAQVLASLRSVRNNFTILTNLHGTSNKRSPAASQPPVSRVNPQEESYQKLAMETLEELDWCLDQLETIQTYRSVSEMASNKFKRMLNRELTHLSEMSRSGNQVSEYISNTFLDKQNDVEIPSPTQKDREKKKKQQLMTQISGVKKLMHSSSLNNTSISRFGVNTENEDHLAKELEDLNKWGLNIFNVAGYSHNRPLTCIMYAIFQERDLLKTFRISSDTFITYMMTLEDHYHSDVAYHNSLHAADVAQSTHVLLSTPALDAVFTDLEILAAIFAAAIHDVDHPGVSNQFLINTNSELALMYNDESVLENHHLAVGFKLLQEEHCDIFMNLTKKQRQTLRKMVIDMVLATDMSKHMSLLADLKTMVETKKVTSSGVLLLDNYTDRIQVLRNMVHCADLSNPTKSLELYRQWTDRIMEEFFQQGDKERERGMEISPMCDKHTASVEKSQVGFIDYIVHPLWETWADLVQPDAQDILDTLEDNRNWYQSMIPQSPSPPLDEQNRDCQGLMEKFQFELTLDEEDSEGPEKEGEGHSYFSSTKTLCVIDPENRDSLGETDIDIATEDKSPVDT
Chain of Cytochrome P450 3A4 (Homo sapiens) (P08684 whole entry, looked up): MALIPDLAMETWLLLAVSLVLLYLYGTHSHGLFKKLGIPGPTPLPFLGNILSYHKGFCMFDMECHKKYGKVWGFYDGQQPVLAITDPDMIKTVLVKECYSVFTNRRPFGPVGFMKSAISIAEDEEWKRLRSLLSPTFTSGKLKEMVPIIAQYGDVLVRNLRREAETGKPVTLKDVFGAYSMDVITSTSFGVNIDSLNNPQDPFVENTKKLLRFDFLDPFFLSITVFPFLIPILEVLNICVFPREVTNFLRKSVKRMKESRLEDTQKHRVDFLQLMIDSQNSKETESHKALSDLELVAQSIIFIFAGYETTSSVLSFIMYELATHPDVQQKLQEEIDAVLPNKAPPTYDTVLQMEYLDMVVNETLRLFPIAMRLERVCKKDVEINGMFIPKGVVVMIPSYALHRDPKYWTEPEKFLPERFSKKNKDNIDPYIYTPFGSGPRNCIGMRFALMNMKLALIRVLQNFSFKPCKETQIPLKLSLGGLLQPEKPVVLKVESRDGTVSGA
Chain of Glucocorticoid receptor (Homo sapiens) (P04150 whole entry, looked up, the tested form may be a part): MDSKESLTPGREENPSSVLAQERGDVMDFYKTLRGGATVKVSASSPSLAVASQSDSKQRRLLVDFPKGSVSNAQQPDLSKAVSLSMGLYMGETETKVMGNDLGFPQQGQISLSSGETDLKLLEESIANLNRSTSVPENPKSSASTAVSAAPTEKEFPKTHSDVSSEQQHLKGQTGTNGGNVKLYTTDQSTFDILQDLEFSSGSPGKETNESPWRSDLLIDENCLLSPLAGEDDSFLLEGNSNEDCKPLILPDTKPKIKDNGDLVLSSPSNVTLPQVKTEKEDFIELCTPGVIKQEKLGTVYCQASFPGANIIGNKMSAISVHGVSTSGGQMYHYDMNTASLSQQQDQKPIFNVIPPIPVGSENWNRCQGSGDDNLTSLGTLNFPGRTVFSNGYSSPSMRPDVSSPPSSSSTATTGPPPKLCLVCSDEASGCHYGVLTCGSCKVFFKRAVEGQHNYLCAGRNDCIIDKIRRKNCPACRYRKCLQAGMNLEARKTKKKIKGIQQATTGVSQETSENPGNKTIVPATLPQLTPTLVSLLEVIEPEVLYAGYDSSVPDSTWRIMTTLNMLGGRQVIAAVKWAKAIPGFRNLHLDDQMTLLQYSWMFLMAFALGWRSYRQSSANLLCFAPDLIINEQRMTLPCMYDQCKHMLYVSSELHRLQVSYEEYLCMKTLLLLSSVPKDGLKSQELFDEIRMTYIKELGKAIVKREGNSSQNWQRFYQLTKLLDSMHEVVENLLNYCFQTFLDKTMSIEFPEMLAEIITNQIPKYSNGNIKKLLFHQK
Chain of Cytochrome P450 1A2 (Homo sapiens) (P05177 whole entry, looked up): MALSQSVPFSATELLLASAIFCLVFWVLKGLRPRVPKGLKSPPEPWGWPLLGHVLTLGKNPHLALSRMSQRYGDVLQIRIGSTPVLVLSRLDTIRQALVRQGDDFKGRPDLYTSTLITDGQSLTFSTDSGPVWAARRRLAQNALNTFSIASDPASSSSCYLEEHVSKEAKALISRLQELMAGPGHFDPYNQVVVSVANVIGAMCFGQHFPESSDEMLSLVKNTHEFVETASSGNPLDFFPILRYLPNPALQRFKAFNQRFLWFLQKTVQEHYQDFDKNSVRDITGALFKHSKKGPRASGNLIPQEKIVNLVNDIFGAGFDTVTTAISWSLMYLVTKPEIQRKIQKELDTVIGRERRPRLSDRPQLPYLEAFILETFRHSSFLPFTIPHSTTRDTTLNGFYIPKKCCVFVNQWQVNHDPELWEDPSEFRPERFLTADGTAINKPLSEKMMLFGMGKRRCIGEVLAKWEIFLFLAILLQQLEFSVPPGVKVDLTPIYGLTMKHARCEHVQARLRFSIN
Chain of Cytochrome P450 2C19 (Homo sapiens) (P33261 whole entry, looked up): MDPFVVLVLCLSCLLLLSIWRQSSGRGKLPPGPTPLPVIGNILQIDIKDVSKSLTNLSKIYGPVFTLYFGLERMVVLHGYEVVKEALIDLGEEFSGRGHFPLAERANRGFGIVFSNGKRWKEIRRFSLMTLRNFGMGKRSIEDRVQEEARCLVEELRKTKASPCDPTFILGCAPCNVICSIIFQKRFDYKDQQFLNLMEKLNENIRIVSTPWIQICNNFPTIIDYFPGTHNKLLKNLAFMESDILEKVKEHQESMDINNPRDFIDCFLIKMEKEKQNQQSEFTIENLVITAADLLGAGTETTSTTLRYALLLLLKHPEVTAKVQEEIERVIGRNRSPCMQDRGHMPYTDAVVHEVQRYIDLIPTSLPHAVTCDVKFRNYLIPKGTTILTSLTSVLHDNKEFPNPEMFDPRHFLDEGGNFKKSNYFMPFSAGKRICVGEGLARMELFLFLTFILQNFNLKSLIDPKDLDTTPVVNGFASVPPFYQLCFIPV

Take `O=C(Nc1cccc(F)c1)N1CC[C@@]2(CCCN(S(=O)(=O)c3ccccc3)C2)C1`: the Potency is above 11.4 µM in assay [1], 15.8 µM (active) in assay [3] and above 46 µM in assay [6]. The activity change, negative = inhibition in [2] is -21%; in assay [4], 7.62%. In addition, the activity, negative = inhibition in assay [5] was -7.95%. The Potency result in assay [7], in assay [8] and in assay [9] was “inactive” each time. The outcome in [10] was inactive.
Consider `CC(=O)N1CCC2(CCCN(Cc3nccs3)C2)CC1`, for which the figures for the Potency in assay [1], in assay [6] and in assay [11] were above 11.4 µM, above 46 µM and 5.01 µM (active), respectively. For the same compound, the activity change, negative = inhibition in assay [2] is 3.8%; in assay [4], -6.07%. In addition, the Potency result in assay [3], in assay [7], in assay [8] and in assay [9] was “inactive” in each case. Also, in [5], the activity, negative = inhibition was 6.5%. Further, the outcome in assay [10] was inactive.
On to `COc1ccc(NC(=O)N2CC3(CCN(S(=O)(=O)c4ccccc4)CC3)C2)cc1`, for which the Potency in [1] was above 11.4 µM; in assay [6] it was above 46 µM. The values for the activity change, negative = inhibition in assay [2] and in assay [4] were -1.69% and 10.6%, respectively. Moreover, the Potency entry in [3], in [7], in [8] and in [9] was “inactive” in each case. Also, the activity, negative = inhibition in [5] is -2.28%. For the same compound, in [10], the result was inactive.
With `CC(C)NC(=O)N1CCCC2(CCN(C(=O)c3cccn3C)CC2)C1`, the Potency was above 11.4 µM in assay [1] and above 46 µM in assay [6]. For the same compound, the figures for the activity change, negative = inhibition in assay [2] and in [4] were 4.84% and -17.7%, respectively. Besides, the Potency result in assay [3], in assay [7], in assay [8] and in assay [9] was “inactive” in each case. Besides, in assay [5], the activity, negative = inhibition was 14.5%. The result in assay [10] was inactive.
Regarding `O=C(c1ccco1)N1CCC2(CCCN(c3ccccc3)C2)CC1`, the Potency in assay [1] was above 11.4 µM; in assay [6] it was above 46 µM. Besides, the activity change, negative = inhibition in [2] was -6.34%; in assay [4] it was -15.1%. Further, the Potency result in [3], in assay [7], in assay [8] and in [9] was “inactive” throughout. In addition, the activity, negative = inhibition in assay [5] was -2.43%. For the same compound, the outcome in [10] was inactive.
For `CC(=O)N1CCC2(CCCN(c3cccc(-c4ccccc4)c3)C2)CC1`, the Potency in assay [1] was above 11.4 µM; in assay [3], 5.01 µM (active); in assay [6] it was above 46 µM. Besides, the activity change, negative = inhibition in assay [2] was -12.3%; in assay [4] it was -0.641%. For the same compound, the activity, negative = inhibition in [5] was -8.45%. In addition, the Potency result in assay [7], in [8] and in assay [9] was “inactive” each time. In addition, in assay [10], the result was inactive.
`COCC(=O)N1CCC2(CCCN(c3cccc(-c4ccccc4)c3)C2)CC1`: the Potency in [1] was above 11.4 µM; in [3] it was 15.8 µM (active); in assay [6], above 46 µM. Further, the results for the activity change, negative = inhibition in assay [2] and in assay [4] were -22.8% and 17%, respectively. In addition, in [5], the activity, negative = inhibition is -10.6%. The Potency result in [7] and in [9] was “inactive” in each case. Besides, the result in assay [10] was inactive.
On to `COCCn1c(=O)c(-c2ccc(F)c(F)c2)nc2cncnc21`, for which the Potency is above 11.4 µM in assay [1], 0.251 µM (active) in assay [3] and above 46 µM in [6]. The activity change, negative = inhibition was -26.5% in [2] and -12.1% in assay [4]. Moreover, the activity, negative = inhibition in assay [5] was 0.716%. Further, the Potency result in assay [7], in [8] and in assay [9] was “inactive” in each case. Further, the result in [10] was inactive.
